Measurements as given in PubChem BioAssay AID1159580 (chemical genetic matrix, 2015).
Values joined by “and” are separate entries in the source; they are usually repeats but may differ in a detail not shown here. Equal entries are not always repeated. Hit rate of the full screen: of about 5,500 compounds, about 2,000 (36%) were called active. Inconclusive results (about 18%) are left out. Rule as the data show it: active = normalized growth mostly below about 0.91 (no sharp cut-off); inconclusive = no clear call, values can overlap the other calls; inactive = mostly above about 0.92. This is one part of the list.

Experiment: chemical genetic growth profiling, strain panel (AID 1159580);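 also: tested at 20 µM; growth read once vehicle control cultures reached saturation at 30 °C; 1 = growth at the plate median or of vehicle wells; lower values mean less growth of the strain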
Details: S. cerevisiae deletion strains, growth OD

Measured: normalized growth

CC1=C(C(=O)O)N2C(=O)[C@@H](NC(=O)[C@H](N)C3=CCC=CC3)C2SC1 (some centres not stated)
inactive: locus YAL013W, strain DEP1, active compounds read low 1 | locus YAL021C, strain ccr4, active compounds read low 1.01 | locus YAL026C, strain drs2, active compounds read low 1.03 | locus YAL030W, strain snc1, active compounds read low 1.03 | locus YBL061C, strain skt5, active compounds read low 1.03 | locus YBR009C, strain hhf1, active compounds read low 1.02 | locus YBR021W, strain FUR4, active compounds read low 1.02 | locus YBR023C, strain chs3, active compounds read low 1.02 | locus YBR171W, strain sec66, active compounds read low 1.04 | locus YBR229C, strain ROT2, active compounds read low 0.953 | locus YBR231C, strain swc5, active compounds read low 1.04 | locus YBR279W, strain paf1, active compounds read low 1.01 | locus YCL011C, strain gbp2, active compounds read low 1.03 | locus YCL016C, strain dcc1, active compounds read low 1.02 | locus YCL029C, strain bik1, active compounds read low 0.998 | locus YCL061C, strain MRC1, active compounds read low 1.02 | locus YCL069W, strain vba3, active compounds read low 1.02 | locus YCR088W, strain abp1, active compounds read low 1.02 | locus YDL005C, strain med2, active compounds read low 1.03 | locus YDL035C, strain GPR1, active compounds read low 0.965 | locus YDL040C, strain nat1, active compounds read low 1.02 | locus YDL074C, strain BRE1, active compounds read low 0.987 | locus YDL101C, strain DUN1, active compounds read low 0.98 | locus YDL185W, strain tfp1, active compounds read low 0.977 | locus YDL192W, strain arf1, active compounds read low 0.989 | locus YDR001C, strain nth1, active compounds read low 1.01 | locus YDR069C, strain doa4, active compounds read low 1.02 | locus YDR101C, strain arx1, active compounds read low 0.988 | locus YDR137W, strain rgp1, active compounds read low 1.03 | locus YDR159W, strain sac3, active compounds read low 1.04 | locus YDR162C, strain NBP2, active compounds read low 0.951 | locus YDR195W, strain ref2 0.992 | locus YDR297W, strain sur2, active compounds read low 1.02 | locus YDR318W, strain mcm21, active compounds read low 1 | locus YDR334W, strain swr1, active compounds read low 1.01 | locus YDR335W, strain msn5, active compounds read low 1.02 | locus YDR388W, active compounds read low 0.99 | locus YDR392W, strain spt3, active compounds read low 1.03 | locus YDR502C, strain sam2, active compounds read low 1.02 | locus YEL003W, strain gim4, active compounds read low 1.02 | locus YEL037C, strain rad23, active compounds read low 1.02 | locus YEL061C, strain CIN8 (second series), active compounds read low 1.02 | locus YEL061C, strain CIN8, active compounds read low 0.995 | locus YER015W, strain faa2, active compounds read low 1 | locus YER016W, strain bim1, active compounds read low 1.02 | locus YER110C, active compounds read low 0.981 | locus YER111C, strain swi4, active compounds read low 1.03 | locus YER155C, strain BEM2 (second series), active compounds read low 1.03 | locus YER155C, strain BEM2, active compounds read low 0.998 | locus YER167W, strain BCK2, active compounds read low 0.989 | locus YFR010W, strain ubp6, active compounds read low 1.03 | locus YGL078C, strain dbp3, active compounds read low 0.993 | locus YGL086W, strain mad1, active compounds read low 0.933 | locus YGL167C, strain pmr1, active compounds read low 1.04 | locus YGL173C, strain kem1, active compounds read low 1.03 | locus YGL227W, strain vid30, active compounds read low 1.02 | locus YGL240W, strain doc1, active compounds read low 1.03 | locus YGL248W, strain PDE1, active compounds read low 1.01 | locus YGL253W, strain hxk2, active compounds read low 1.03 | locus YGR135W, strain pre9, active compounds read low 1.03 | locus YGR252W, strain gcn5, active compounds read low 1.05 | locus YHR013C, strain ard1, active compounds read low 1.05 | locus YHR027C, strain rpn1, active compounds read low 1.02 | locus YHR030C, strain SLT2, active compounds read low 0.994 and 0.964 | locus YHR079C, strain IRE1 (second series), active compounds read low 1 | locus YHR079C, strain IRE1, active compounds read low 0.956 | locus YHR094C, strain hxt1, active compounds read low 0.983 | locus YHR129C, strain ARP1, active compounds read low 0.988 | locus YHR142W, strain chs7, active compounds read low 1.04 | locus YHR200W, strain rpn10, active compounds read low 0.986 | locus YIL066C, strain RNR3, active compounds read low 0.971 | locus YIL073C, strain SPO22, active compounds read low 1.01 | locus YIL125W, strain kgd1, active compounds read low 0.99 | locus YIR030C, strain dcg1, active compounds read low 0.993 | locus YJL092W, strain hpr5, active compounds read low 1.02 | locus YJL095W, strain BCK1 (second series), active compounds read low 1.02 | locus YJL095W, strain BCK1, active compounds read low 1.02 and 0.989 | locus YJL115W, strain asf1, active compounds read low 1.03 | locus YJL129C, strain trk1, active compounds read low 1.03 | locus YJL134W, strain LCB3, active compounds read low 0.985 | locus YJL154C, strain vps35, active compounds read low 1.01 | locus YJL164C, strain tpk1, active compounds read low 1.02 | locus YJL166W, strain qcr8, active compounds read low 1.02 | locus YJL168C, strain set2, active compounds read low 0.994 | locus YJL187C, strain SWE1 (second series), active compounds read low 0.996 | locus YJL187C, strain SWE1, active compounds read low 1.03 | locus YJR043C, strain POL32, active compounds read low 0.961
